According to PubChem BioAssay (NCI):
About 79,000 compounds went through this panel and 15% of them were active in at least one assay; those are over-represented in the sample as a whole. Unmarked numbers belong to inactive results. Activity calls are given as the source filed them. Rule as the data show it: active = growth inhibition above about 70%; inactive = the rest.

Experiments:
[1] = NCI Yeast Anticancer Drug Screen. Data for the rad50 strain (AID 155);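 also: 0% = growth of vehicle-only cultures of the same strain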; settings: S. cerevisiae rad50 strain growth inhibition, active compounds read high
Summary of the method: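 Yeast carrying a defined DNA repair defect were exposed to test compounds, and growth was compared with vehicle-treated controls to give percent inhibition.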

[2] = NCI Yeast Anticancer Drug Screen. Data for the mec2-1 strain (AID 157); settings: S. cerevisiae mec2-1 strain, active compounds read high
Summary of the method: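 Cells of the genetically defined mec2-1 yeast strain are incubated with test compound. Inhibition of growth is calculated against vehicle-treated controls.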

[3] = NCI Yeast Anticancer Drug Screen. Data for the sgs1 mgt1 strain (AID 161);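 also: 0% = growth of cultures given vehicle only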; settings: S. cerevisiae sgs1 mgt1 strain, active compounds read high
Summary of the method: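 Test agents were incubated with a DNA-repair-mutant yeast strain. Growth was then read and compared against vehicle-treated controls.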

[4] = NCI Yeast Anticancer Drug Screen. Data for the cln2 rad14 strain (AID 165);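 also: 0% = growth equal to vehicle treated cultures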; settings: S. cerevisiae cln2 rad14 strain, active compounds read high
Summary of the method: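 The screen exposed genetically defined yeast (cln2 rad14) to test compounds and scored growth inhibition relative to vehicle-treated controls.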

[5] = NCI Yeast Anticancer Drug Screen. Data for the bub3 strain (AID 167); settings: S. cerevisiae bub3 mutant strain, active compounds read high
Summary of the method: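 Compounds were applied to a genetically altered yeast strain carrying a cell-cycle control defect. Growth inhibition was scored against vehicle-treated controls.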

[6] = NCI Yeast Anticancer Drug Screen. Data for the mlh1 rad18 strain (AID 175); settings: S. cerevisiae mlh1 rad18 strain growth inhibition, active compounds read high
Summary of the method: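 Compound-treated yeast growth, normalised to vehicle controls. Strain bears defined DNA repair mutations.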

[7] = at 5.0 µM (retest, dose inferred, filed as 0.5)
[8] = at 50.0 µM (retest, dose inferred, filed as 5.0)

Row | Structure (SMILES) | growth inhibition [1, 7] | growth inhibition [1, 8] | growth inhibition ([1]; at 50.0 µM) | growth inhibition [2, 7] | growth inhibition [2, 8] | growth inhibition ([2]; at 50.0 µM) | growth inhibition [3, 7] | growth inhibition [3, 8] | growth inhibition ([3]; at 50.0 µM) | growth inhibition [4, 7] | growth inhibition [4, 8] | growth inhibition ([4]; at 50.0 µM) | growth inhibition [5, 7] | growth inhibition [5, 8] | growth inhibition ([5]; at 50.0 µM) | growth inhibition [6, 7] | growth inhibition [6, 8] | growth inhibition ([6]; at 50.0 µM)
1 | CCCCCCC[CH2][Sn]([F])([F])[CH2]CCCCCCC | 3% | -7% | 41% | 12% | 4% | 46.5% | -1% | -2% | 7.45% | -1% | -5% | 19.9% | 4% | -1% | -5.1% | 4% | -15% | 40.2%
2 | O=C(COc1ccc(Cl)c(Cl)c1)N(Cc1ccccc1)Cc1ccc[n+](Cc2ccc(S(=O)(=O)F)cc2)c1 | 4% | 99% (active) | 43.5% | -59% | 100% (active) | 51.9% | 1% | 100% (active) | 53.6% | 5% | 98% (active) | 56.9% | 3% | 99% (active) | 52.5% | 4% | 99% (active) | 59.4%
3 | COc1c(O)c2c(c3cc(C(=O)N4CCc5c4c(O)c(OC)c4[nH]c(C(=O)N6CC7CC78C6=CC(=O)c6[nH]cc(C)c68)cc54)[nH]c13)CCN2C(N)=O (centres undefined) | 97% (active) | 97% (active) | 89.8% (active) | 98% (active) | 98% (active) | 93% (active) | 96% (active) | 96% (active) | 90.5% (active) | 95% (active) | 95% (active) | 89% (active) | 94% (active) | 96% (active) | 91% (active) | 98% (active) | 97% (active) | 89.5% (active)
4 | O=c1[nH]cnc2[nH]cc(CN3CCCCC3)c12 | 7% | 21% | 17.8% | -7% | 2% | 13.2% | -1% | 29% | -1.4% | -32% | 0% | 33.2% | 12% | -1% | -54.8% | 3% | 8% | 9.4%
5 | C=C(C)C(=O)OC1CCC2(C)C(CCC3C2CCC2(C)C(c4ccc(=O)oc4)CC4OC432)C1 (centres undefined) | 7% | 67% | 71.9% (active) | 7% | 48% | 66.7% | -10% | 57% | 63.8% | 26% | 64% | 60.2% | 16% | 80% (active) | 71.3% (active) | 21% | 73% (active) | 63.9%
6 | CC1CN1C1=C(F)C(=O)C(N2CC2C)=C(F)C1=O (centres undefined) | 98% (active) | 99% (active) | 90.8% (active) | 100% (active) | 99% (active) | 94% (active) | 99% (active) | 99% (active) | 91% (active) | 99% (active) | 99% (active) | 91% (active) | 99% (active) | 99% (active) | 92.5% (active) | 99% (active) | 99% (active) | 91.5% (active)
7 | CCC[CH2][Sn]1([CH2]CCC)[O]N=Cc2ccccc2[O]1 | 46% | 94% (active) | 86.8% (active) | 50% | 97% (active) | 90.5% (active) | 79% (active) | 98% (active) | 88.2% (active) | 62% | 97% (active) | 87.1% (active) | 85% (active) | 98% (active) | 90.1% (active) | 73% (active) | 97% (active) | 88.3% (active)
8 | Cc1ccccc1C(=O)CN | -3% | -2% | 16.4% | 0% | -3% | -6% | -1% | 0% | -4.2% | -5% | -3% | 81.3% (active) | -2% | -9% | -13.1% | -1% | -3% | 12.9%
